The source of these data is the supplement of paper PMC6555819.

This test has as its system VDR:RXRa (NR concentration 270 nM, RXRa partner concentration 90 nM). As to the kind of experiment: PBM binding z-score (relative to random genomic background probes); higher = stronger binding; sequences stand for … in GC…GCGATTGACAGCGTAGAATGAAGG
How it is done: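 Protein-binding microarray (Agilent 4x180K custom design, double-stranded 60-nt probes: 5' GC cap, 34-nt variable region, 24-nt constant primer region; full probe sequence given). Purified or IVT nuclear receptor:RXRα heterodimers (3:1 NR:RXRα, mostly 270:90 nM) or homodimers were incubated for 1 h in PBS with 2% milk and no ligand, then detected with Alexa488 antibodies. Fluorescence from o1-orientation probes (~5 replicates averaged) was converted to z-scores against 500 random hg19 background probes. Variable regions are seed direct-repeat (DR0–DR5) sites, all their single-nucleotide variants and half-site ablations.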
For GCTATTAGTTGAAAGGGCAACCGCATGATTCTCG, the PBM binding z-score stood at 0.504. Under TAGAGTAGGTTAGGGGCATTCAGAATGGCGTCGA stands 1.06; under ATCTCTAGATAAGACTCAGTTCAGTGAAGAACGC, 0.209; under CAAACTAGGTTACCGGAAGGTCAAAGTCCGCATG, 4.16. Under CCTAGTTCGTCAGGAGGTCACACACCGGATATGA stands 5.03; under CCTACTAGGTCAATGGTCAGCTAAAGCAGCTCGC, 1.45; under CGAACGAGGGCATGAGATGATAGCAAATGCCGAT, 0.478. ACCGAAAGGTCGAAGGTGAGTATACCCACCCGAA showed a PBM binding z-score of 2.95.

In turn, TGTCAAAGTTAAAAGGTAACGTAAGTATCCACAC returned a PBM binding z-score of 0.375. Regarding GCTAGCAGGCCATTTCGGTCACTCAATGACGGGC, the PBM binding z-score is -0.644. Regarding AATATTAGTTGACTTAGGGCAACCGATACGACGC, the PBM binding z-score stood at 0.46. In turn, GCAAGCAGGCCATTTGGGTCACTCAATGACGGGC had a PBM binding z-score of 0.865.

For CAGCCTAAGTCAGGGCCAGTATAGGAGGAACGTT, the PBM binding z-score was -0.626.

As to GGATCGAGGGCAAAGTTGATAGCATCTGTCGACG, the PBM binding z-score turned out to be 1.44.

ATCTCTTGGTAAAGATAGTTCAGTGAATGCAAAT had a PBM binding z-score of 0.811. Next, ATTTCTAGGTAAGACTCAGTTCAGTGAAGAACGC: 1.6; TCTATTAGTTGAAGGGCAACCGCCGAGTCCGTTT: 0.974; TCTGCTAGGTCAACGATGGTCGGCTAATCTGCTA: 1.42. Consider CCTACTGGGCCAAACGTCATTGATTCCAATGCTC, for which the PBM binding z-score was -0.204.

The sequence CCTACGGGGCCATTCAGAGGTCATTGATCATATG returned a PBM binding z-score of 5.2. Sequence TTACCAGGGTGAGCTGAGGTCGTTGATCCAACTC showed a PBM binding z-score of 4.58.

TGTCACAGTTCAAAGGTAACGTAAGTATCCACAC registered a PBM binding z-score of 3.28. TCGAGTAGGTAAGGGGCATTCAGAATGGCGTCGA: the PBM binding z-score is 0.0857. Take CCTACTAGGCCAAAAAGGTCATTGATGCCGATAA: the PBM binding z-score is 5.16. Under CCGACTGCGGCAGAAAGGTTACCATACCATCCGG stands 0.485; under ACTATTAGTTGAGACGAGTGCAACCGATAGGTTG, 0.942. Next, CCTACTTGGCCATCAGGTCATTGATATCAACGTT: 2.12; CCTAGTTGGTCAACGTCACACACGCTATAGGTAC: 0.309. The sequence GGAACGAGGGCATTCGAGGTGATAGCATGGCGAT displayed a PBM binding z-score of 2.4. Under CTACCAAGGTGAACAAGGTCGTTGATTACTATTC stands 5.95; under CCTACTGGGCCACGAAAGGTCATGGATTCAGTGA, 4.1.

Turning to CCAACTAGGTCACGAAAGGTCAAAGTCGAATGAC, the PBM binding z-score worked out at 6.81. Under TTACCAAGGTGAAAGGTCGTAGATGCACGCCTTG stands 3.04; under ATCTATAGGTAAAAGTTCAGTGAATCCCGAGGAT, 1.28; under CAAACTAGATCACGAAAGGTCAAAGTCGAATGAC, 4.79. CCGACTGGGGCGAGGTTACCATAACGCACAGCCA: the PBM binding z-score worked out at 0.364. With TGTCAAAGTTCAAAGGTAAGGTAAGTATCCACAC, the PBM binding z-score was 4.95. CAAACTAGGTCTCGAAAGGTCAAAGTCGAATGAC: the PBM binding z-score came out at 4.71. Take CTTCAAAGTTCAACTAAGGTAACGTAAAGCACGC: the PBM binding z-score was found to be 4.63. Under CCTCGGAGGAGAGAAGGTCAGAGCTGTCCGCTTT stands 0.722.
